This is part of a sample that, as a whole, favours compounds with a hit. Of some 83,000 tested, about 20% had one in any assay.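 48-hour exposure, single concentration, 96-well plates; percent growth endpoint where 0 means no net growth. Active: below 10.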 Unmarked numbers belong to inactive results. Active and inactive are the calls of the source.
tested on: RPMI-8226 leukemia; test: NCI-60 one-dose screen, 48 h (100 = growth as untreated, 0 = no growth, -100 = all killed); settings: 10 µM unless noted
Procedure: Growth inhibition of the RPMI-8226 human tumor cell line is measured as a screen for anti-cancer activity. Cells are grown in 96 well plates and exposed to the test compound for 48 hours. Compounds are tested at a single concentration, which is 10^-5 M for most compounds. The reported endpoint is percent growth (GI% or GIPRCNT), where numbers from 0 - 100% represent growth inhibition, and numbers from -100% - 0 represent cell death. For example, a value of 40 represents 60% growth inhibition. A value of 0 means no net growth occurred over the course of the experiment. A value of -40 indicates 40% of cells at the beginning of the experiment died by the end of the experiment. A value of -100 means all cells are dead at the end of the experiment.
NCI-60 Human Tumor Cell Lines Screen was performed using the standard one-dose NCI protocol, which is described in more detail at https://dtp.cancer.gov/discovery_development/nci-60/default.htm.
Compounds with GIPRCNT values below 10 were considered active. Activity score was based on GIPRCNT using the following formula: […]
Score is 0 for GIPRCNT values of 100 or above, 50 for GIPRCNT values of 0, and 100 for GIPRCNT values of -100.

| Compound | growth |
| --- | --- |
| CC(C)OCC(CCl)OC(=O)Nc1ccccc1 (stereo not given) | 109% |
| O=C(OC1CCCC1)c1ccccc1Cl | 102% |
| C=COC(=O)C(C)(C)C | 99.2% |
| NC(=S)N/N=C/c1ccc(OC(=O)COc2ccccc2)cn1 | 55.2% |
| CCCCCC#CC(=O)O | 99.7% |
| CCN(CC)CCN1CNC(=S)NC1 | 99.2% |
| Cn1c2ccccc2c2nnc(NCCCCO)nc21 | 69.6% |
| CC(c1ccccc1)N(C)C (stereo not given) | 155% |
| CCOC(=O)c1cc(C)[nH]c(=O)c1C#N | 80.4% |
| CN(C)Cc1ccccn1 | 90.9% |
| Cc1ccc(C)c2c1CCC2=O | 84.1% |
| COc1cc(OC)c2cc(C(=O)c3ccc(C#N)cc3)c(=O)oc2c1 | 103% |
| CCNC(=O)OCCc1c2ccccc2nc2ccccc12 | 76.7% |
| O=C(O)c1c[nH]c2ccccc2c1=O | 97.8% |
| CCNc1ccc2ccccc2c1N=Nc1ccc(N=Nc2ccccc2)cc1 | 95.9% |
| Oc1cccnc1CN1CCCC1 | 100% |
| CCOC(=O)CO | 110% |
| NC(=O)N1CCOCC1 | 94.8% |
| Cc1ccc(N2C(=O)c3cccc4c(N)c(S(=O)(=O)O)cc(c34)C2=O)cc1 | 104% |
| CC(=O)N=c1ccc2nc3c(cc(N)c4ccccc43)oc-2c1 | -19.9% (active) |

| Compound | growth |
| --- | --- |
| Cc1cc(C(=O)c2ccccc2)cc(C)c1O | 81.2% |
| OCC(O)COc1ccc(Cl)cc1Cl (stereo not given) | 102% |
| CCN(C(C)=O)c1ccc([N+](=O)[O-])cc1 | 93.9% |
| C=C1C(=O)C2CCC1C2 (stereo not given) | 106% |
| OCC1CCC(O)C(CO)N1 (stereo not given) | 83.7% |
| CC(C)N(C(=O)c1ccccc1)C(C)C | 105% |
| Cc1cc2c(C(C)C)c(O)c(O)c(C=Nc3ccccc3[N+](=O)[O-])c2c(O)c1-c1c(C)cc2c(C(C)C)c(O)c(O)c(C=Nc3ccccc3[N+](=O)[O-])c2c1O | 61.5% |
| Cc1ccnc(Nc2nc3ccccc3[nH]2)n1 | 94.1% |
| S=CN1CCCCC1 | 110% |
| Cc1cc2nc(C)c(C)nc2cc1C | 89.5% |
| C/C(=N\N=C(/C)c1cccc([N+](=O)[O-])c1)c1cccc([N+](=O)[O-])c1 | 87.7% |
| CCOc1ccncc1[N+](=O)[O-] | 112% |
| CCOc1ccc(NC(=S)N2CCC(CCCC3CCN(C(=S)Nc4ccc(OCC)cc4)CC3)CC2)cc1 | 65.8% |
| CN(C)c1ccc2c(N(C)C)cc(N(C)C)nc2c1 | 69.8% |
| COc1cccc2c1Cc1ccccc1-2 | 99.8% |
| CC(=O)N(C)N=Nc1ccc(C)cc1 | 102% |
| ON1CCCC1 | 88.2% |
| COC(=O)c1ccc([N+](=O)[O-])c(C)c1 | 81.1% |
| CSc1cnc2ccccc2n1 | 109% |
| Clc1cccc(Cl)c1C1CSc2ccccc2N=C1c1ccccc1 (stereo not given) | -14.8% (active) |
